Reference: PubChem BioAssay (EPA / NIEHS)
Values joined by “and” are separate entries in the source; they are usually repeats but may differ in a detail not shown here. Equal values may be shown once. Some structures have more than one record in an assay (separate samples or runs), and their calls can disagree. Active and inactive are the calls of the source. The calls were made as follows: active = hit-call score of the fitted dose curve at least 0.9, where 1 is the maximum; inactive = score below 0.9.

Read-out: Monokine induced gamma interferon (MIG), CXCL9 (gene 4283)
Assay: BSK_BE3C_MIG: BioMAP Diversity Plus: BE3C Assay for Monokine induced gamma interferon (MIG) Biomarker Activity (AID 2283035);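 as to outcome: MIG protein measured by ELISA in BE3C cultures after 24 h of dosing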
Settings: primary human bronchial epithelial cells; actives raise or lower the signal
Procedure, shortened: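 hu bronchial epithelial 1° cells, 24 h cpd; MIG by ELISA; bidirectional fit, DMSO = baseline.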

| SMILES | AC50 | outcome |
| --- | --- | --- |
| CCCCCCCCCCCCN1CCCC1=O | 35.2 µM (active) | – |
| CCCOC(=O)c1ccc(O)cc1 | – | inactive |
| CC(=O)NC1(c2cccc(F)c2)CCN(CC[C@@]2(c3ccc(Cl)c(Cl)c3)CN(c3ccccc3)C(=O)CO2)CC1 | 26.9 µM (active) | – |
| CCc1nn(C2CCCCC2)c2cc(C3(C#N)CCC(C(=O)O)CC3)ccc12 (stereo not given) | 28 µM (active) | – |
| ClC1=C(Cl)C(Cl)(Cl)C(Cl)=C1Cl | 10.1 µM (active) | – |
| C[C@@H]1C[C@H]2[C@@H]3CCC4=CC(=O)C=C[C@]4(C)[C@@]3(F)[C@@H](O)C[C@]2(C)[C@@]1(O)C(=O)COP(=O)(O)O | – | inactive |
| CCCCCCCCC(=O)O | – | inactive |
| NC(=O)N1C(=O)C(C(=O)c2cc(Cl)cs2)c2cc(F)c(Cl)cc21 (stereo not given) | 9.59 µM (active) | – |
| CC(C)(C)CC(C)(C)c1ccc(O)c(-n2nc3ccccc3n2)c1 | – | inactive |
| c1ccc2c(c1)ccc1ccccc12 | – | inactive |
| CN1CCC[C@H]1c1cccnc1 | – | inactive |
| CCOC(=O)CC(O)(CC(=O)OCC)C(=O)OCC | – | inactive |
| O=c1c(-c2ccc(O)cc2)coc2cc(O)ccc12 | – | inactive |
| CCCCCCCCCCCCCC[N+](C)(C)C | 8.17 µM (active) | – |
| CCCCCCCCOC(=O)CCCCCCCCC(=O)OCCCCCCCC | – | inactive |
| OC1CCCCC1 | – | inactive |

| SMILES | AC50 | outcome |
| --- | --- | --- |
| CCc1ccc(CCOc2ccc(CC3SC(=O)NC3=O)cc2)nc1 (stereo not given) | – | inactive |
| COCC(C)OCC(C)O (stereo not given) | – | inactive |
| N#C[C@@H]1CC(F)(F)CN1C(=O)CNC1CC2CCC(C1)N2c1ncccn1 (stereo not given in full) | – | inactive |
| CCCCCCCCCCCCCCCS(=O)(=O)Oc1ccccc1 | – | inactive |
| CCN(CC)CCNc1ccc(CNC=O)c2sc3ccc(OC)cc3c(=O)c12 | – | inactive |
| CCCOc1sc(C(=O)N2CCC(c3cc(CN)ccc3F)CC2)c(C)c1Br | 10.2 µM (active) | – |
| OCCC(F)(F)C(F)(F)C(F)(F)C(F)(F)C(F)(F)C(F)(F)C(F)(F)C(F)(F)F | 33.5 µM (active) and 28.7 µM (active) | inactive |
| c1ccc2cc3c(ccc4ccccc43)cc2c1 | – | inactive |
| CC(O)CO (stereo not given) | – | inactive |
| C=C(C)C(=O)OCCC(F)(F)C(F)(F)C(F)(F)C(F)(F)C(F)(F)C(F)(F)F | – | inactive |
| NC(=O)N(O)[C@@H]1C=C[C@H](Oc2cccc(Oc3ccc(F)cc3)c2)C1 | – | inactive |
| CC[C@H](C)[C@@H](C(=O)O)n1sc2ccccc2c1=O | – | inactive |
| Cc1oc(-c2ccccc2)nc1CCOc1ccc(C[C@H](Nc2ccccc2C(=O)c2ccccc2)C(=O)O)cc1 | 4.79 µM (active) | – |
| CC#C[C@]1(O)CC[C@H]2[C@@H]3CCC4=CC(=O)CCC4=C3[C@@H](c3ccc(N(C)C)cc3)C[C@@]21C | – | inactive |
| COCC(C)O (stereo not given) | – | inactive |
| COC(=O)CCCCC(=O)OC | – | inactive |

Read-out: Transforming growth factor beta 1 (TGFb1), TGFB1 (gene 7040)
Assay: BSK_BE3C_TGFb1: BioMAP Diversity Plus: BE3C Assay for Transforming growth factor beta 1 (TGFb1) Biomarker Activity (AID 2283036;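 as to outcome: TGF-b1 protein level measured by ELISA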)
Settings: primary human bronchial epithelial cells; actives raise or lower the signal
Procedure, shortened: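 Read-out: ELISA for TGF-b1 in primary human bronchial epithelial cultures, 24 h post-dose. Bidirectional curve fitting vs DMSO control; gain or loss of signal both scored.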

| SMILES | AC50 | outcome |
| --- | --- | --- |
| CCCCCCCCCCCCN1CCCC1=O | 20 µM (active) | – |
| CCCOC(=O)c1ccc(O)cc1 | – | inactive |
| CC(=O)NC1(c2cccc(F)c2)CCN(CC[C@@]2(c3ccc(Cl)c(Cl)c3)CN(c3ccccc3)C(=O)CO2)CC1 | – | inactive |
| CCc1nn(C2CCCCC2)c2cc(C3(C#N)CCC(C(=O)O)CC3)ccc12 (stereo not given) | – | inactive |
| ClC1=C(Cl)C(Cl)(Cl)C(Cl)=C1Cl | 5.53 µM (active) | – |
| C[C@@H]1C[C@H]2[C@@H]3CCC4=CC(=O)C=C[C@]4(C)[C@@]3(F)[C@@H](O)C[C@]2(C)[C@@]1(O)C(=O)COP(=O)(O)O | – | inactive |
| CCCCCCCCC(=O)O | – | inactive |
| NC(=O)N1C(=O)C(C(=O)c2cc(Cl)cs2)c2cc(F)c(Cl)cc21 (stereo not given) | 2.88 µM (active) | – |
| CC(C)(C)CC(C)(C)c1ccc(O)c(-n2nc3ccccc3n2)c1 | – | inactive |
| c1ccc2c(c1)ccc1ccccc12 | – | inactive |
| CN1CCC[C@H]1c1cccnc1 | – | inactive |
| CCOC(=O)CC(O)(CC(=O)OCC)C(=O)OCC | – | inactive |
| O=c1c(-c2ccc(O)cc2)coc2cc(O)ccc12 | – | inactive |
| CCCCCCCCCCCCCC[N+](C)(C)C | 1.52 µM (active) | – |
| CCCCCCCCOC(=O)CCCCCCCCC(=O)OCCCCCCCC | – | inactive |
| OC1CCCCC1 | – | inactive |

| SMILES | AC50 | outcome |
| --- | --- | --- |
| CCc1ccc(CCOc2ccc(CC3SC(=O)NC3=O)cc2)nc1 (stereo not given) | – | inactive |
| COCC(C)OCC(C)O (stereo not given) | – | inactive |
| N#C[C@@H]1CC(F)(F)CN1C(=O)CNC1CC2CCC(C1)N2c1ncccn1 (stereo not given in full) | – | inactive |
| CCCCCCCCCCCCCCCS(=O)(=O)Oc1ccccc1 | – | inactive |
| CCN(CC)CCNc1ccc(CNC=O)c2sc3ccc(OC)cc3c(=O)c12 | – | inactive |
| CCCOc1sc(C(=O)N2CCC(c3cc(CN)ccc3F)CC2)c(C)c1Br | 6.71 µM (active) | – |
| OCCC(F)(F)C(F)(F)C(F)(F)C(F)(F)C(F)(F)C(F)(F)C(F)(F)C(F)(F)F | – | inactive |
| c1ccc2cc3c(ccc4ccccc43)cc2c1 | – | inactive |
| CC(O)CO (stereo not given) | – | inactive |
| C=C(C)C(=O)OCCC(F)(F)C(F)(F)C(F)(F)C(F)(F)C(F)(F)C(F)(F)F | – | inactive |
| NC(=O)N(O)[C@@H]1C=C[C@H](Oc2cccc(Oc3ccc(F)cc3)c2)C1 | – | inactive |
| CC[C@H](C)[C@@H](C(=O)O)n1sc2ccccc2c1=O | – | inactive |
| Cc1oc(-c2ccccc2)nc1CCOc1ccc(C[C@H](Nc2ccccc2C(=O)c2ccccc2)C(=O)O)cc1 | 5.06 µM (active) | – |
| CC#C[C@]1(O)CC[C@H]2[C@@H]3CCC4=CC(=O)CCC4=C3[C@@H](c3ccc(N(C)C)cc3)C[C@@]21C | – | inactive |
| COCC(C)O (stereo not given) | – | inactive |
| COC(=O)CCCCC(=O)OC | – | inactive |
